Measured values from PubChem BioAssay (Tox21).
“And” between values parts separate entries of the source, which are not always exact repeats. Identical values can stand only once. Results filed as inconclusive are left out. Entries that show only a call come without a potency. More than one record can exist for a structure, and the calls need not agree. The source made the active and inactive calls. Unless noted, the call rests on the fitted dose curve; in most records, active means well fitted curve in the direction sought with a large enough effect in the repeat runs; inconclusive means weak or mixed curves; inactive means no such curve, though single readings can be large; an effect the other way counts as inactive or inconclusive.

Tests used:
[1] = qHTS assay to identify small molecule antagonists of the estrogen receptor alpha (ER-alpha) signaling pathway using the BG1 cell line in the presence of 0.1 nM 17-beta-estradiol - cell viability counter screen (AID 1259241); further: nearly all actives have a fitted effect of over 40% in size
Summary of the method: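 Measures cytotoxicity alongside the ER-alpha antagonist readout: VM7Luc4E2 cells, charcoal-stripped serum, 0.1 nM 17beta-estradiol final, 22 hr compound incubation at 37C, CellTiter-Fluor fluorescence.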

[2] = qHTS assay to identify small molecule antagonists of the androgen receptor (AR) signaling pathway using the MDA cell line in the presence of 0.5 nM R1881 - cell viability counter screen (AID 1259242); further: nearly all actives have a fitted effect of over 45% in size
Summary of the method: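 Viability of MDA-kb2 cells was multiplexed with the luciferase AR readout; after 16 hr with compounds and R1881 at 0.5 nM final, CellTiter-Fluor fluorescence was recorded.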

[3] = biological target: Estrogen receptor (Homo sapiens) (UniProt P03372); test: qHTS assay to identify small molecule antagonists of the estrogen receptor alpha (ER-alpha) signaling pathway using the BG1 cell line in the presence of 0.1 nM 17-beta-estradiol (AID 1259244); further: nearly all actives have a fitted effect of over 50% in size
Summary of the method: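 Estradiol at 0.1 nM (final) stimulates the endogenous ER-alpha of VM7Luc4E2 cells carrying an ERE-driven luciferase; compounds are co-incubated 22 h at 37C and luciferase output quantified by luminescence.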

[4] = qHTS assay to identify small molecule HDAC inhibitors - cell viability counter screen (AID 1259365); further: series mostly up to about 92 µM; nearly all actives have a fitted effect of over 50% in size
Summary of the method: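 Following a 2hr exposure of overnight-plated wild-type HCT-116 cells to DMSO-delivered compounds, CellTiter-Glo was added and luminescence recorded after 30min at room temperature.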

[5] = qHTS assay to identify small molecule antagonists of the sonic hedgehog signaling (Shh) pathway - cell viability counter screen (AID 1259367); further: nearly all actives have a fitted effect of over 55% in size; further: potency means the concentration at half of the fitted maximal effect
Summary of the method: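 Using CellTiter-Fluor, viability of Gli1-Luc reporter 3T3 cells is read by fluorescence in the wells used for the Shh luciferase assay. Treatment lasts 23 hr with conditioned medium, then reagent 1 hr at 37C.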

[6] = qHTS assay to identify small molecule agonists of the sonic hedgehog signaling (Shh) pathway (AID 1259368; calls by dose curve;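 further: NIH/3T3-derived 3T3Gli1-Luc cells carrying a stable Gli1-driven firefly luciferase reporter; series mostly up to about 92 µM; nearly all actives have a fitted effect of over 15% in size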)
Summary of the method: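 A Gli1 transcriptional response element controlled firefly luciferase in 3T3Gli1-Luc cells. Compounds and a positive control were added 4 hr after plating, and cells were incubated a further 24 hr at 37 C before luminescence detection.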

[7] = qHTS assay to identify small molecule antagonists of the sonic hedgehog signaling (Shh) pathway (AID 1259369; calls by dose curve; further: nearly all actives have a fitted effect of over 45% in size; further: potency means the concentration at half of the fitted maximal effect)
Summary of the method: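 For antagonist detection, the reporter line received test compounds together with conditioned medium, incubated 24hr at 37 C, 5% CO2, then luminescence was recorded following 30min room-temperature luciferase reagent incubation.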

[8] = biological target: Estrogen receptor beta (Homo sapiens) (UniProt Q92731); test: qHTS assay to identify small molecule agonists of the estrogen receptor beta (ER-beta) signaling pathway (AID 1259377; active means well fitted activation curve with a large enough effect in the signal ratio in the repeat runs, not every such curve was filed as active; the % refers to the signal ratio)
Summary of the method: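 In HEK293T cells bearing a UAS-beta-lactamase reporter under ER-beta control, DMSO-delivered compounds were incubated for 16 hr at 37C. Activity was detected as fluorescence 2 hours after LiveBLAzer B/G FRET substrate addition.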

[9] = biological target: Estrogen receptor beta (Homo sapiens) (UniProt Q92731); test: qHTS assay to identify small molecule antagonists of the estrogen receptor beta (ER-beta) signaling pathway (AID 1259378; active means well fitted inhibition curve with a large enough effect in the signal ratio in the repeat runs, not every such curve was filed as active; the % refers to the signal ratio)
Summary of the method: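 Antagonist mode: compounds added to beta-lactamase reporter HEK293T ER-beta-UAS cells stimulated with E2 (1nM final), 16 hr at 37C. LiveBLAzer B/G FRET substrate, 2 hours room temperature, fluorescence read-out.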

[10] = qHTS assay to identify small molecule agonists of the androgen receptor (AR) signaling pathway in the presence of an antagonist - cell viability counter screen (AID 1259379);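 further: MDA-kb2 human breast cancer cells carrying an MMTV luciferase reporter; series mostly up to about 92 µM; nearly all actives have a fitted effect of over 25% in size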
Summary of the method: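 Seed MDA-kb2 at 3,000 cells/well; incubate 5 hr, 37C, 0% CO2. Add nilutamide to 3.0uM final, then pin compounds at 15 concentrations. Incubate 16 hr. Add CellTiter-Fluor at 15 hr, read fluorescence after 1 hr.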

[11] = qHTS assay to identify small molecule antagonists of the estrogen receptor beta (ER-beta) signaling pathway - cell viability counter screen (AID 1259382);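 further: HEK293T cells carrying ER-beta-UAS-bla reporter stimulated with estradiol; series mostly up to about 92 µM; nearly all actives have a fitted effect of over 55% in size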
Summary of the method: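 In this multiplexed counter screen, cells were seeded at 2,000 per well in medium with 2% charcoal-stripped FBS and incubated 6 hr before compound and 1nM final E2 were added. Sixteen hours later, ATP-based luminescence reported viability.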

[12] = biological target: Estrogen receptor (Homo sapiens) (UniProt P03372); test: qHTS assay to identify small molecule agonists of the estrogen receptor alpha (ER-alpha) signaling pathway in the presence of an antagonist (AID 1259383; calls by dose curve; further: top concentration of the series differs between compounds; nearly all actives have a fitted effect of over 15% in size)
Summary of the method: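 Stably transfected VM7Luc4E2 reporter cells, kept 5 days in charcoal-stripped serum, received ICI-182,780 at 10.0nM final before compound addition. Following 22hr incubation at 37C and 5% CO2, luciferase signal was read by luminescence.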

[13] = qHTS assay to identify small molecule agonists or antagonists of the thyroid stimulating hormone receptor (TSHR) signaling pathway - wild type cell line counter screen (AID 1259384; calls by dose curve)
Summary of the method: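 Counter screen in untransfected Hek293: compounds (15-point titration, triplicate) plus phosphodiesterase inhibitor Ro20-1724 added after 18 h plating; 30 min RT. Intracellular cAMP via competitive d2/cryptate immunoassay, 1 h incubation.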

[14] = qHTS assay to identify small molecule HDAC inhibitors (AID 1259364); further: potency means the concentration at half of the fitted maximal effect;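 further: wild-type HCT-116 cells with endogenous class I/II HDAC activity; nearly all actives have a fitted effect of over 45% in size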
Summary of the method: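 Read-out: luminescence of HDAC-Glo I/II reagent, 30 min RT, reflecting class I/II deacetylase activity in whole HCT-116 cells pre-exposed 2 h to DMSO-dissolved compounds.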

[15] = qHTS assay to identify small molecule agonists of the sonic hedgehog signaling (Shh) pathway - cell viability counter screen (AID 1259366); further: nearly all actives have a fitted effect of over 50% in size
Summary of the method: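 After a 4hr attachment at 37C, NIH/3T3 cells bearing an integrated Gli1-driven luciferase reporter were dosed with compounds. Treatment lasted 24hr, with the final hour including CellTiter-Fluor for a fluorescence viability measurement.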

[16] = qHTS assay to identify small molecule agonists of the estrogen receptor beta (ER-beta) signaling pathway - cell viability counter screen (AID 1259380); further: nearly all actives have a fitted effect of over 30% in size; further: potency means the concentration at half of the fitted maximal effect
Summary of the method: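 CellTiter-Glo read, 30 min RT, same wells as bla assay; cells ER-beta-UAS-bla HEK293T; 16 hr compound, 37C; medium 2% charcoal-stripped FBS.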

[17] = qHTS assay to identify small molecule phospholipidosis (PLD) inducers (AID 1259344; active means well fitted curve in the direction sought with a large enough effect; an effect the other way counts as inactive or inconclusive)
Summary of the method: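 Fluorescent phospholipid staining (LipidTOX Red) measured by automated microscopy in fixed HepG2 cells after 24 h treatment; nuclei counterstained with Hoechst 33342; amiodarone as reference inducer.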

Estrogen receptor (Homo sapiens), sequence (P03372 whole entry, looked up): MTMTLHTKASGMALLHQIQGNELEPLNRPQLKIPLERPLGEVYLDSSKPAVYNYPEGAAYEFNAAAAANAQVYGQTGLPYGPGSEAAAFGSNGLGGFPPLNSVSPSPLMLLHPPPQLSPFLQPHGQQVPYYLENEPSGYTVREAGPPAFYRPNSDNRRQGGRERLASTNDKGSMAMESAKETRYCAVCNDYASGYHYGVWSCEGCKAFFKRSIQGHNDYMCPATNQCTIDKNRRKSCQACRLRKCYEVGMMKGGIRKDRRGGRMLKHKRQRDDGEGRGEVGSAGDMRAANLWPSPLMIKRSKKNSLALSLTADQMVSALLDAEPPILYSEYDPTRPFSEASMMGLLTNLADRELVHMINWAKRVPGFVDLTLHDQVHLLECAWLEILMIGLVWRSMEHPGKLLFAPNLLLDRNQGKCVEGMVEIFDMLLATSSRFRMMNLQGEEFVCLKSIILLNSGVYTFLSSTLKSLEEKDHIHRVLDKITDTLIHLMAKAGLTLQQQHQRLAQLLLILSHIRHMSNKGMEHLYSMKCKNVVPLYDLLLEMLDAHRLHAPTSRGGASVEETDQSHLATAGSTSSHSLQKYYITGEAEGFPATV
Estrogen receptor beta (Homo sapiens), sequence (Q92731 whole entry, looked up): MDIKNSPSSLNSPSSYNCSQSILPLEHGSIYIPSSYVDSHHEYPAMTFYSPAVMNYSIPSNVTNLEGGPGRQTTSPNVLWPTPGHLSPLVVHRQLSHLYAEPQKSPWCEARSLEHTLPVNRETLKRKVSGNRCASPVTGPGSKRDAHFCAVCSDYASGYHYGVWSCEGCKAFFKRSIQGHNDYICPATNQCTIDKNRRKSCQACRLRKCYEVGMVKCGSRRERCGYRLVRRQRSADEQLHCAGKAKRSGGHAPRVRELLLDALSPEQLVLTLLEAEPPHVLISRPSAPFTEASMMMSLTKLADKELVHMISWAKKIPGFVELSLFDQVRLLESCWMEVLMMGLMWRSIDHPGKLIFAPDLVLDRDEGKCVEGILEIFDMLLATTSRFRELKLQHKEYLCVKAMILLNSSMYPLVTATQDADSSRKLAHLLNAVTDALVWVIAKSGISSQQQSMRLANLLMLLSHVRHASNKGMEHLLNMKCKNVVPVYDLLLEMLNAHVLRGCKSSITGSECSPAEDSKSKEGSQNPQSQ

| Structure (SMILES) | outcome [1] | outcome [2] | Potency [3] | outcome [4] | Potency [5] | outcome [6] | Potency [7] | Potency [8] | outcome [9] | Potency [10] | outcome [11] | outcome [12] | outcome [13] | Potency [14] | Potency [15] | Potency [16] | Potency [17] |
| --- | --- | --- | --- | --- | --- | --- | --- | --- | --- | --- | --- | --- | --- | --- | --- | --- | --- |
| Cc1cccc(N)c1C | inactive | inactive | inactive | inactive | inactive | inactive | inactive | inactive | inactive | inactive | inactive | inactive | inactive | – | – | – | – |
| Cc1ccc(N=C=O)cc1N=C=O | inactive | inactive | – | inactive | inactive | inactive | – | – | – | inactive | inactive | – | – | inactive | inactive | 34.3 µM (active) and inactive | – |
| Nc1cccc(Cl)c1 | inactive | inactive | inactive | inactive | inactive | inactive | inactive | inactive | inactive | inactive | inactive | inactive | inactive | inactive | inactive | – | – |
| CN(C)CCC#N | inactive | inactive | inactive | inactive | inactive | inactive | – | inactive | inactive | inactive | inactive | inactive | – | inactive | – | – | – |
| C/C=C/c1ccc2c(c1)OCO2 | inactive | inactive | – | inactive | inactive | inactive | inactive | – | – | inactive | inactive | – | – | inactive | inactive | – | – |
| C[C@H]1C(=O)O[C@@H]2CCN3CC=C(COC(=O)[C@](C)(O)[C@]1(C)O)[C@H]23 | inactive | inactive | inactive | inactive | inactive | inactive | – | – | – | inactive | inactive | inactive | – | – | – | – | inactive |
| COc1nc(NC(C)C)nc(NC(C)C)n1 | inactive | inactive | inactive | inactive | inactive | inactive | – | inactive | inactive | inactive | inactive | inactive | inactive | inactive | – | – | – |
| CCCCCCCCCCCCCCCCCC(=O)O | inactive | inactive | – | inactive | inactive | inactive | 17.1 µM (active) and inactive | – | – | inactive | inactive | – | – | inactive | inactive | – | – |
| Cc1ccc(N)cc1 | inactive | inactive | – | inactive | inactive | inactive | inactive | – | – | inactive | inactive | – | inactive | inactive | – | inactive | – |
| [N-]=[N+]=CC(=O)OC[C@H](N)C(=O)O | inactive | inactive | – | inactive | inactive | inactive | – | – | – | inactive | inactive | – | – | inactive | inactive | inactive | inactive |
| Sc1ccccc1 | inactive | inactive | inactive | inactive | inactive | inactive | – | – | – | inactive | inactive | inactive | – | inactive | – | inactive | – |
| O=C(O)C1C(C(=O)O)C2(Cl)C(Cl)=C(Cl)C1(Cl)C2(Cl)Cl (stereo not given) | inactive | inactive | inactive | inactive | inactive | inactive | – | inactive | inactive | inactive | inactive | inactive | inactive | inactive | inactive | – | – |
| OCCCCO | inactive | inactive | – | inactive | inactive | inactive | inactive | – | – | inactive | inactive | – | inactive | – | inactive | inactive | – |
| NNc1ccccc1 | inactive | inactive | – | inactive | inactive | inactive | – | inactive | inactive | inactive | inactive | – | inactive | inactive | – | inactive | inactive |
| O=C(O)C(Br)Br | inactive | inactive | inactive | inactive | inactive | inactive | – | inactive | inactive | inactive | inactive | inactive | – | – | inactive | inactive | – |
| Cc1ccccc1N | inactive | inactive | – | inactive | inactive | inactive | – | – | – | inactive | inactive | – | – | inactive | inactive | inactive | – |
| Clc1cnc(Oc2ccc(Oc3ncc(Cl)cc3Cl)cc2)c(Cl)c1 | inactive | inactive | – | inactive | inactive | inactive | – | inactive | inactive | inactive | inactive | – | – | – | – | – | – |
| C=CC(=O)OCC(CC)CCCC (stereo not given) | inactive | inactive | – | inactive | inactive | inactive | inactive | inactive | inactive | inactive | inactive | – | – | – | – | inactive | – |
| COC(=O)Nc1cccc(OC(=O)Nc2cccc(C)c2)c1 | inactive | inactive | – | inactive | inactive | inactive | inactive | inactive | inactive | inactive | inactive | – | – | 27.3 µM (active) and 30.6 µM (active) | inactive | inactive | – |
| Nc1cc(Cl)cc(Cl)c1 | inactive | inactive | – | inactive | inactive | inactive | inactive | inactive | inactive | inactive | inactive | – | inactive | inactive | – | inactive | – |
| Cl/C=C/Cl | inactive | inactive | inactive | inactive | inactive | inactive | – | – | – | inactive | inactive | inactive | – | inactive | inactive | – | – |
| Cc1ccc(O)c(C)c1 | inactive | inactive | inactive | inactive | inactive | inactive | inactive | inactive | inactive | inactive | inactive | inactive | – | inactive | – | – | – |
| COS(=O)(=O)OC | inactive | inactive | inactive | inactive | inactive | inactive | inactive | – | – | inactive | inactive | inactive | – | – | – | – | – |
| Nc1ccc(N)cc1 | inactive | inactive | – | inactive | 61.4 µM (active) and 54.5 µM (active) and inactive | inactive | – | inactive | inactive | inactive | inactive | – | inactive | – | – | – | inactive |
| FC(F)(F)c1ccc(Cl)cc1 | inactive | inactive | inactive | inactive | inactive | inactive | – | inactive | inactive | inactive | inactive | inactive | inactive | – | – | – | – |
| CCOP(=S)(OCC)Oc1cc(C)nc(C(C)C)n1 | inactive | inactive | – | inactive | inactive | inactive | – | – | – | inactive | inactive | – | – | – | – | inactive | inactive |
| CN(C)C(=O)C(c1ccccc1)c1ccccc1 | inactive | inactive | – | inactive | inactive | inactive | – | inactive | inactive | inactive | inactive | – | – | – | inactive | – | – |
| CC(=O)/C=C/c1ccccc1 | inactive | inactive | – | inactive | inactive | inactive | inactive | inactive | inactive | inactive | inactive | – | inactive | – | – | inactive | – |
| CNCC(O)c1ccc(O)cc1 (stereo not given) | inactive | inactive | inactive | inactive | inactive | inactive | inactive | inactive | inactive | inactive | inactive | inactive | inactive | – | – | inactive | inactive |
| CCNc1nc(Cl)nc(NC(C)C)n1 | inactive | inactive | inactive | inactive | inactive | inactive | – | inactive | inactive | inactive | inactive | inactive | – | inactive | inactive | inactive | – |
